Rows were chosen to be rich in hits. Some 11% of all compounds tested hit in one or more screens of this group.
G9a inh – inhibitors of human histone lysine methyltransferase G9a; AID 504332; 350,000 tested, 8.8% active; Potency, µM (top dose mostly 102 µM), most hits filed as inhibitors; Q96KQ7; G9a H3K9 monomethylation, AlphaScreen, 2 h; also: nearly all actives have a fitted effect of over 75% in size
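Readings reflect AlphaScreen signal from monomethyl-H3K9 antibody detection. HMT at 20 nM; substrate b-H3K9 500 nM; cofactor SAM 20 uM; 2 h RT reaction; compounds tested as titrations in qHTS with 15 min preincubation.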
HP1b binding inh – HP1-beta chromodomain-methylated histone interaction inhibition. P83916. AlphaScreen HP1-beta / biotin-H3K9me3 peptide binding. Potency, µM (titrated, usually from 114 µM), most hits filed as inhibitors. 390,000 tested, 0.56% active; also: nearly all actives have a fitted effect of over 70% in size
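HP1-beta protein (50 nM final) preincubated 30 min at room temperature with biotinylated H3(1-18)K9me3 peptide (50 nM) in PBS pH 7.4, 0.01% Tween-20, then compound added for 30 min. AlphaScreen streptavidin donor/nickel chelate acceptor beads (10 ug/mL final), 30 min dark, luminescence read.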
BAZ2B block – BAZ2B (human) inhibition; Q9UIF8; AlphaScreen BAZ2B-H3K14Ac peptide displacement; Potency, µM (top dose mostly 114 µM), most hits filed as inhibitors; 360,000 tested, 4.4% active; AID 504333; also: nearly all actives have a fitted effect of over 60% in size
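AlphaScreen displacement: compounds (up to 110uM) incubated 30 min at room temperature with a preformed 50 nM BAZ2B/50 nM biotinylated H3K14Ac peptide complex in PBS pH 7.4 with Tween-20. Donor and acceptor beads at 10 ug/mL final added, 20 min light-protected before reading.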
L3MBTL1 block – inhibitors of human L3MBTL1; Q9Y468; AlphaScreen L3MBTL1–H3K9me1 peptide binding; Potency, µM (titrated, usually from 57.1 µM), hits mostly inhibitors; 230,000 tested, 0.66% active; AID 485360; also: nearly all actives have a fitted effect of over 60% in size
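First, the protein-peptide complex forms for 30 min at room temperature (L3MBTL1 50 nM, biotinylated H3K9me1 peptide 75 nM). Next, compounds are pin-transferred and incubated 30 min. Finally, AlphaScreen beads are added and read after 30 min.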
JMJD2A Tudor inh – inhibitors of human JMJD2A Tudor domain; O75164; Potency, µM (titrated, usually from 114 µM), most hits filed as inhibitors; 390,000 tested, 4.4% active; AlphaScreen JMJD2A-Tudor / H3K4me3 peptide binding; also: nearly all actives have a fitted effect of over 50% in size
PI5P4Ka inh – blocks human PI5P4K alpha kinase activity | PI5P4Kalpha enzyme, ADP-Glo luminescence, 60 min; active compounds read low | AID 652105 | max response, % | 330,000 tested, 1.2% active | P48426; active = max response of -50% or lower; inconclusive = between -30% and -50%; inactive = -30% or higher; also: value at the top dose of about 77 µM
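ADP-Glo luminescence end-point after a 60 min room-temperature kinase reaction. PI5P4Kalpha and substrate in HEPES pH 7.4 buffer with EGTA, 0.1% CHAPS and 5% DMSO; ATP at 5 microM final.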
Each line names hits and unclear results; the compound was inactive in the other large screens. Unless noted, calls follow the shape of the dose curve; as a rule, active = well fitted inhibition curve with a large enough effect; inconclusive = small, poorly fitted or top-dose-only effect; inactive = no such curve, though single readings can be large or run the other way.

Cc1cc(NS(=O)(=O)c2ccc(Nc3nc(-c4sc(C)nc4C)cs3)cc2)no1	none (no result: HP1b binding inh, L3MBTL1 block, JMJD2A Tudor inh, PI5P4Ka inh)
CNc1n[nH]c(=S)s1	G9a inh 3.55µM, HP1b binding inh 25.1µM, JMJD2A Tudor inh 5.01µM, PI5P4Ka inh -57.4
COc1ccc(OCC(O)CN2CCN(c3ccccc3)CC2)cc1 (centres undefined)	JMJD2A Tudor inh inconclusive
COc1ccccc1CNc1ncnc2c1c(-c1ccccc1)cn2-c1cccc(C)c1	BAZ2B block inconclusive (no result: L3MBTL1 block, PI5P4Ka inh)
CN1CCN(CC(O)COc2ccc(OCC(O)CN3CCN(C)CC3)cc2)CC1 (centres undefined)	none
Cc1ccc(S(=O)(=O)N2CCN(c3nc(-c4ccc(F)cc4)nc4cc(Cl)ccc34)CC2)cc1	none (no result: G9a inh, BAZ2B block, L3MBTL1 block, PI5P4Ka inh)
Cc1nc2ccn(Cc3ccco3)c(=O)c2cc1C(=O)NCc1ccc(Cl)cc1	none (no result: L3MBTL1 block, PI5P4Ka inh)
CCOC(=O)C1=C(CSc2nc(-c3ccncc3)ccc2C#N)OC(N)=C(C#N)C1c1cccnc1 (centres undefined)	G9a inh 35µM
CC1CC(C)CN(c2ccc(-n3cnnn3)cc2[N+](=O)[O-])C1 (centres undefined)	G9a inh inconclusive, BAZ2B block inconclusive, JMJD2A Tudor inh inconclusive
Oc1ccccc1C1C=C(c2ccc3c(c2)OCO3)NC(c2cccc(Cl)c2)N1 (centres undefined)	none (no result: G9a inh, BAZ2B block, L3MBTL1 block, PI5P4Ka inh)
CC(C)n1c(=S)[nH]c2c1c(=O)[nH]c(=O)n2C	G9a inh inconclusive, HP1b binding inh 10µM, BAZ2B block inconclusive, JMJD2A Tudor inh 2µM, PI5P4Ka inh -76
CCOC(=O)c1c(CN(C)C)n(C)c2c(O)c(N=NC(N)=O)c3ccc(Br)cc3c12	JMJD2A Tudor inh 35.5µM (no result: L3MBTL1 block)
O=C1C(=O)N(Cc2ccco2)C(c2cccs2)/C1=C(\O)c1cccc([N+](=O)[O-])c1 (centres undefined)	L3MBTL1 block inconclusive, PI5P4Ka inh -79.0
Cc1cc(C)c(NC(=O)Cn2c(=O)n(-c3ccc(F)cc3)c(=O)c3c(C)c(C(=O)N(C)C)sc32)c(C)c1	none (no result: L3MBTL1 block, PI5P4Ka inh)
CCC(=O)Nc1nc(C)c(-c2csc(Nc3ccc(S(=O)(=O)Nc4cc(C)on4)cc3)n2)s1	G9a inh 50.1µM (no result: HP1b binding inh, L3MBTL1 block, JMJD2A Tudor inh, PI5P4Ka inh)
COc1ccc(C)cc1NC(=O)c1ccc(CN2CCN(c3ccccc3)CC2)cc1	G9a inh 50.1µM, BAZ2B block inconclusive, JMJD2A Tudor inh inconclusive
CCCCn1c(NCc2ccccc2O)nc2ccccc21	none
O=[N+]([O-])c1ccc2[nH]c3c(c2c1)CCCC3	G9a inh 40µM, BAZ2B block inconclusive, JMJD2A Tudor inh inconclusive (no result: L3MBTL1 block)
Cc1ccc(OC(C)C(=O)Nc2ccc3c(c2)n(C)c(=O)n3C)c(C)c1 (centres undefined)	BAZ2B block 56µM
Cc1ccc(-c2nc(C)c(CCNS(=O)(=O)c3ccccc3F)s2)cc1	none (no result: L3MBTL1 block, PI5P4Ka inh)
O=C(O)c1ccccc1CSc1nc2ccccc2[nH]1	G9a inh 50.1µM (no result: L3MBTL1 block)
CN1CCCN(S(=O)(=O)c2ccc(O)c(C(=O)O)c2)CC1	G9a inh 79µM (no result: L3MBTL1 block)
CCC(C)(C)NC(=O)C(c1ccccc1Cl)N(C(=O)CCC(=O)Nc1cc(C)on1)C1CC1 (centres undefined)	none (no result: L3MBTL1 block)
CCC(=O)NC(c1cccs1)c1cc(Cl)c2ccccc2c1O (centres undefined)	BAZ2B block inconclusive (no result: PI5P4Ka inh)
O=C(CN1CCCCCC1)NC(c1ccccc1)c1ccccc1	G9a inh 7.9µM, HP1b binding inh inconclusive, BAZ2B block 79µM, JMJD2A Tudor inh 22µM
Cc1cc(C(F)(F)F)nn1Cc1n[nH]c(=S)n1-c1ccc(F)cc1	G9a inh 10µM
COc1ccc(Cl)cc1N1C(=O)CN(Cc2cc(OC)c(OC)c(OC)c2)C1=S	G9a inh 35µM, HP1b binding inh inconclusive, JMJD2A Tudor inh inconclusive (no result: L3MBTL1 block)
Cc1ccc2cc(CN(Cc3ccco3)C(=S)NCC3CCCO3)c(=O)[nH]c2c1 (centres undefined)	none
Cc1cc(C)c(NC(=O)c2cc(S(=O)(=O)N3CCN(c4ccccc4F)CC3)ccc2F)c(C)c1	none (no result: L3MBTL1 block, PI5P4Ka inh)
COc1ccc(N2CCN(S(=O)(=O)c3ccc4c(c3)CCCC4)CC2)c([N+](=O)[O-])c1	G9a inh 17.8µM, HP1b binding inh inconclusive, BAZ2B block inconclusive, JMJD2A Tudor inh inconclusive (no result: PI5P4Ka inh)
CC(=O)Nc1ccc(NC(=O)c2cccc3ccccc23)cc1	JMJD2A Tudor inh inconclusive
CCN1CCN(c2ccc(NC(=O)Cc3ccccc3)cc2)CC1	none (no result: L3MBTL1 block)
CCS(=O)(=O)C1=NN2C(=N)/C(=C\c3ccc(OS(=O)(=O)c4ccccc4)cc3)C(=O)N=C2S1	G9a inh 40µM, BAZ2B block 50µM, JMJD2A Tudor inh inconclusive, PI5P4Ka inh -79 (no result: L3MBTL1 block)
CN(C(=O)Cn1cc(S(=O)(=O)Cc2ccccc2Cl)c2ccccc21)c1ccccc1	none (no result: L3MBTL1 block, PI5P4Ka inh)
CC(=O)Nc1nc(C)c(C(C)(C)C)s1	none
Cc1c(Cl)cccc1NC(=O)Cn1nc(C(F)(F)F)c2c1CCC2	none (no result: L3MBTL1 block, PI5P4Ka inh)
CCOc1cccc(C(=O)Nc2nnc(-c3ccco3)s2)c1	G9a inh 56µM, BAZ2B block inconclusive
O=C(NCCCn1ccnc1)c1nn2c(C(F)(F)F)cc(-c3ccc(Br)cc3)nc2c1Cl	G9a inh 50.1µM, HP1b binding inh inconclusive, BAZ2B block 50.1µM, L3MBTL1 block inconclusive, JMJD2A Tudor inh 44.7µM
